According to PubChem BioAssay (NCATS):
Inconclusive results are not listed. Unmarked numbers belong to inactive results. Activity calls are given as the source filed them. The call rests on the fitted dose curve; in most records, active means well fitted curve in the direction sought with a large enough effect in the signal ratio, with a control signal flat (not every such curve was filed as active); inconclusive means small, poorly fitted or top-dose-only effect, or a change in a side signal; inactive means no such curve, though single readings can be large or run the other way; the % refers to the signal ratio.

Test: qHTS Assay for Identification of Small Molecule Inducers of Hypoxia Response (AID 2120); further: 0% is about no effect
Settings: hypoxia response reporter cells, beta-lactamase ratio readout; series mostly up to 104 µM; activation: at the top concentration
Source text: NIH Chemical Genomics Center [NCGC]
NIH Molecular Libraries Screening Centers Network [MLSCN]
National Institutes of Environmental Health Sciences [NIEHS]
National Toxicology Program [NTP]
Hypoxia-inducible factor-1 (HIF-1) is the major hypoxia-regulated transcription factor that controls cellular responses to low oxygen concentration. HIF-1 is composed of two subunits: hypoxia responsive HIF-1a and constitutively expressed HIF-1b, which is also known as aryl hydrocarbon receptor nuclear translocator. During hypoxic conditions, HIF-1a heterodimerizes with HIF-1b and translocates into the nucleus where the HIF-1 complex binds to the hypoxia-response element (HRE) and activates expression of target genes such as VEGF (vascular endothelial growth factor). The HIF-1 pathway is essential to normal growth and development, and is involved in the pathophysiology of cancer, inflammation, and ischemia.
Using a beta-lactamase reporter-gene under control of the hypoxia response element, a cell-based assay [CellSensor(TM) HRE-bla ME-180 developed by Invitrogen Corp.] was used to measure hypoxia-induced signaling. Library compounds were measured for their ability to induce the reporter gene activity. Compounds were screened in a titration series in 1536-well format. The inducers were identified based on the AC50 values derived from the screening data.
NCGC Assay Protocol Summary
2500 cells/5uL in Opti-MEM medium containing 0.5% dialyzed FBS, 0.1 mM NEAA, 1 mM sodium pyruvate and 10 mM HEPES was dispensed into 1536-well plates and cells were cultured at 37 degrees Celsius for 4-5 hours and then 23 nL of compounds or DMSO were delivered to each well using a pin tool. The plates were incubated at 37 degrees Celsius for 17 hours. 1 uL of CCF4-dye mixture was added to each well. After incubated at room temperature for 2.5 hours the plates were measured on an EnVision plate reader at Excitation 405nm, Emission1=460nm and Emission 2=530nm. The %Activity was determined from the ratio of 460nm/530nm.

SMILES | activation | outcome
O=[N+]([O-])c1ccc(Cl)c(Cl)c1 | 0.6% | 
CCCOC(=O)c1ccccc1C(=O)OCCC | 1.39% | 
O=C(O)COc1ccc(Cl)cc1Cl |  | inactive
CCOc1ccc(N)cc1 | 0% | 
OCC1CO1 (stereo not given) | -0.321% | 
COC(=O)NC(=S)Nc1ccccc1NC(=S)NC(=O)OC | 1.16% | 
CCN(CC)c1ccccc1 | -0.302% | 
Cc1cccc(C#N)c1 | -0.546% | 
C=C(C)C(=O)OCC1CO1 (stereo not given) | -0.564% | 
c1nc[nH]n1 | -0.302% | 
CC(O)CCl (stereo not given) | -0.595% | 
C/C=C/c1ccc2c(c1)OCO2 | -0.0046% | 
ClC1=C(Cl)C2(Cl)C3C4CC(C5OC45)C3C1(Cl)C2(Cl)Cl (stereo not given) | 1.84% | 
CC(C)(C)OOC(C)(C)C | 0.273% | 
Brc1ccccc1 | -0.311% | 
Clc1nc(Cl)nc(Nc2ccccc2Cl)n1 | -0.029% | 
C=CC1CC=CCC1 (stereo not given) | -0.564% | 
COP(=S)(OC)Oc1ccc([N+](=O)[O-])cc1 | 2.46% | 
C[C@]12CC[C@H]3[C@@H](CCC4=CC(=O)CC[C@@]43C)[C@@H]1CC[C@@H]2O | 1.62% | 
BrCCBr | -0.253% | 

SMILES | activation | outcome
CC(=O)[O-].CC(=O)[O-].O.O.O.[Pb+2] |  | inactive
CCC[CH2][Sn]([Cl])([Cl])[Cl] | 3.32% | 
Cc1ccc([N+](=O)[O-])cc1C | -0.0403% | 
C=C(C)C#N | -0.0046% | 
CC(Cl)Cl | 1.91% | 
O=NN(CCO)CCO | -0.302% | 
c1ccc(OP(Oc2ccccc2)Oc2ccccc2)cc1 | -0.483% | 
O=C(Cl)/C=C/C(=O)Cl | 0.819% | 
CCCCOC(=O)c1ccccc1C(=O)OCCCC | -0.0139% | 
c1ccc2c(c1)CCCC2 | -1.17% | 
ClC(Cl)(Cl)c1ccccc1 |  | inactive
Clc1cccc(C(Cl)(Cl)Cl)n1 | 0.507% | 
Oc1ccc(Cl)cc1Cl | 0.604% | 
COC1=CC(=O)OC(CCc2ccccc2)C1 (stereo not given) | 2.73% | 
ClC(Cl)=C(Cl)Cl |  | inactive
C[N+](C)(C)Cc1ccccc1 | 0.202% | 
CC(C)(C)OO |  | inactive
Cc1ccccc1N |  | inactive
NC(=S)Nc1ccccc1 |  | inactive
Clc1cc(Cl)c(-c2cc(Cl)c(Cl)cc2Cl)cc1Cl | 4.2% | 
